Reference: ChEMBL document CHEMBL3988442, “University of Dundee, Small-Polar-MMV Screening Library” (2021)
The campaign covered roughly 48,000 compounds. About 13,000 (27%) showed an effect of 50% or more. The list shows a part of the results.

The compounds below were run on Wolbachia pipientis (assay: Anti-Wolbachia Cell-Based Screen). Details: 5 µM.
Type: functional
Design: scale not given: in the data most compounds retested in dose-response had high values

Compared with Cc1cc(C(=O)N2CCC(c3nccn3Cc3ccncc3)CC2)no1, CN(CC(=O)Nc1ccncc1)C1CCCN(c2cccnn2)C1 (configuration not stated) is higher in “Percent Effect” value: -16.29% for the first, 95.39% for the second.

First: C[C@@H]1C[C@H]2CN(C(=O)C3=CCCC3)C[C@H]2O1
Second: COc1ccc(C2=CCN(C(=O)C3CCC3)CC2)cc1
The “Percent Effect” value of the first is lower: -41.87% for the first, 121.8% for the second.

Going from CCOc1ccc(S(=O)(=O)NCCc2ccc(N(C)C)cc2)cc1F to CCN(CC)C(=O)CCNC(=O)N(C)Cc1ccc(SC)c(OC)c1, the “Percent Effect” value rises from 9.493% to 28.83%.

Compared with Cc1ccc(F)c(CNc2ccn(CCC(N)=O)n2)c1, CCCNCC1(O)CCCN(Cc2cccc(C)c2)C1=O (configuration not stated) is higher in “Percent Effect” value: -13.86% for the first, 20.78% for the second.

Compared with O=C1CC[C@H]2CN(c3ncc(F)cn3)CC[C@H]2N1CCc1ccccn1, Cn1nnc2c1C(COCc1ccccn1)CN(C(=O)c1ccsc1)C2.O=C(O)C(F)(F)F (configuration not stated) is higher in “Percent Effect” value: -8.563% for the first, -2.517% for the second.

Going from Cc1ccc(CN2CCC3(CC(C(=O)NCC4CC4)=NO3)C2)cc1C (configuration not stated) to O=C(NCC1CC1)C1=NOC2(CCN(Cc3ccc4c(c3)OCO4)C2)C1 (configuration not stated), the “Percent Effect” value falls from 21.96% to -22.77%.

Going from CCCS(=O)(=O)N1CCC2(CC(C(=O)NCc3cccnc3)=NO2)C1 (configuration not stated) to Cc1cccc(CN2CCC3(CC(C(=O)NCC(C)C)=NO3)C2)c1 (configuration not stated), the “Percent Effect” value rises from -9.91% to 117.4%.

First: CC(C)CNC(=O)C1=NOC2(CCN(Cc3cccc(C#N)c3)C2)C1 (configuration not stated)
Second: N#Cc1cccc(CN2CCC3(CC(C(=O)NCC4CC4)=NO3)C2)c1 (configuration not stated)
The “Percent Effect” value of the first is higher: 102.8% for the first, -1.937% for the second.

Compared with CNc1snc(C)c1C(=O)N1CCCC(n2ccnc2C(C)C)C1 (configuration not stated), Cc1nnc(NC(=O)CN(C)C2CCCN(c3cccnn3)C2)s1 (configuration not stated) is higher in “Percent Effect” value: 1.946% for the first, 131.3% for the second.

First: Cc1n[nH]c(=O)c2c(NC(=O)CN3CCC(O)CC3)oc(C)c12
Second: CC1CCN(Cn2nc(-c3ccc(F)cc3)oc2=O)CC1
The “Percent Effect” value of the first is higher: 10.48% for the first, 4.807% for the second.

First: Nc1nc(CCC(=O)N2C[C@@H](CN3CCCC3)C[C@H](CO)C2)n[nH]1
Second: CCn1ncnc1C1CC(=O)NCc2nc(N3CCCC3)sc21 (configuration not stated)
The “Percent Effect” value of the first is lower: -12.43% for the first, 88.25% for the second.

First: CCOc1cccc(C2CC(=O)NCc3nc(N)sc32)c1 (configuration not stated)
Second: CCOc1cccc(C2CC(=O)NCc3nc(N(C)C)sc32)c1 (configuration not stated)
The “Percent Effect” value of the first is lower: 2.31% for the first, 5.085% for the second.

Compared with CCOc1cccc(C2CC(=O)NCc3nc(N4CCCC4)sc32)c1 (configuration not stated), CCn1ncnc1C1CC(=O)NCc2nc(N3CCOCC3)sc21 (configuration not stated) is higher in “Percent Effect” value: -6.785% for the first, 112.6% for the second.

Going from CCn1ncnc1C1CC(=O)NCc2nc(N)sc21 (configuration not stated) to CCn1ncnc1C1CC(=O)NCc2nc3ccccn3c21 (configuration not stated), the “Percent Effect” value falls from 74.2% to -4.231%.

First: CCCn1ncc(C2CC(=O)NCc3nc4sc(C)cn4c32)c1C (configuration not stated)
Second: Cc1ccc(C2CC(=O)NCc3nc(N)sc32)cc1C (configuration not stated)
The “Percent Effect” value of the first is higher: 0.1811% for the first, 0.1432% for the second.

Compared with O=C1CCCc2[nH]c(=O)c(C(=O)N(CC3CCCCC3)C3CC3)cc21, O=C(NCC1CC1)c1cc(Cl)c2c(c1)OCCCO2 is lower in “Percent Effect” value: -8.56% for the first, -14.68% for the second.

Going from Cc1ccc(S(=O)(=O)N2CCOc3ccccc32)cc1C(N)=O to COc1ccc(C2=CCN(C(=O)CN(C)CC(N)=O)CC2)cc1, the “Percent Effect” value falls from 5.411% to -8.253%.

Compared with CC(C)c1noc(CN(C)C(=O)c2ccccc2-c2nc[nH]n2)n1, COCc1nnc(-c2cccc(C(=O)N(C)CC(C)(C)C)c2)o1 is higher in “Percent Effect” value: -15.19% for the first, 1.349% for the second.

Going from CCS(=O)(=O)N1CCN(C(=O)NC(C)C)CC2(CC(=O)N(C)C2)C1 (configuration not stated) to CC(C)NC(=O)N1CCN(S(=O)(=O)C2CC2)CC2(CC(=O)N(C)C2)C1 (configuration not stated), the “Percent Effect” value falls from -2.042% to -16.72%.

Compared with CCN1CC2(CC1=O)CN(C(=O)NC(C)C)CCN(C(=O)C(C)C)C2 (configuration not stated), CCN1CC2(CC1=O)CN(C(=O)NC(C)C)CCN(C(=O)NC(C)C)C2 is lower in “Percent Effect” value: 117.3% for the first, 115.2% for the second.

Compared with CCN1CC2(CC1=O)CN(C(=O)C(C)C)CCN(S(C)(=O)=O)C2 (configuration not stated), CCN1CC2(CC1=O)CN(C(=O)C(C)C)CCN(S(=O)(=O)CC)C2 (configuration not stated) is higher in “Percent Effect” value: 4.611% for the first, 12.11% for the second.

Going from CCN1CC2(CC1=O)CN(C(C)=O)CCN(S(C)(=O)=O)C2 (configuration not stated) to CCN1CC2(CC1=O)CN(C(=O)NC)CCN(S(C)(=O)=O)C2 (configuration not stated), the “Percent Effect” value rises from -3.303% to 1.458%.

Compared with CC(C)NC(=O)N1CCN(C(=O)N(C)C)CC2(CC(=O)N(C)C2)C1 (configuration not stated), CNC(=O)N1CCN(C(=O)C(C)C)CC2(CC(=O)N(C)C2)C1 (configuration not stated) is lower in “Percent Effect” value: 11.38% for the first, -13.05% for the second.

Going from CCN1CC2(CC1=O)CN(C(=O)NC(C)C)CCN(S(C)(=O)=O)C2 (configuration not stated) to CCN1CC2(CC1=O)CN(C(=O)N(C)C)CCN(S(C)(=O)=O)C2 (configuration not stated), the “Percent Effect” value falls from 100.8% to -16.32%.

Going from CCN1CC2(CC1=O)CN(C(C)=O)CCN(C(=O)NC)C2 (configuration not stated) to CCN1CC2(CC1=O)CN(C(C)=O)CCN(C(=O)NC(C)C)C2 (configuration not stated), the “Percent Effect” value falls from 104.3% to 101.7%.

Compared with CCN(CCO)C(=O)C1CCC(=O)N(Cc2cccc(OC)c2)C1 (configuration not stated), COc1ccc(C2=CCN(C(=O)C3CCCN(C(C)=O)C3)CC2)cc1 (configuration not stated) is higher in “Percent Effect” value: 4.416% for the first, 109.7% for the second.

Compared with NC(=O)N1CCCN(CC(=O)NCCc2c(F)cccc2F)CC1, COc1ccc(C2=CCN(C(=O)C3CCCN(C(N)=O)C3)CC2)cc1 (configuration not stated) is higher in “Percent Effect” value: -7.896% for the first, 7.391% for the second.

Going from Cc1nc[nH]c1CN1CCCn2nc(CN3CCC(F)(F)CC3)cc2C1 to O=c1oc(-c2ccc(F)cc2)nn1CN1CCN(CC2CC2)CC1, the “Percent Effect” value rises from 5.091% to 89.16%.

First: CCN1CC2(CC1=O)CN(C(C)=O)CCN(S(=O)(=O)CC)C2 (configuration not stated)
Second: CCS(=O)(=O)N1Cc2nnn(C)c2C(COCCN(C)C)C1.O=C(O)C(F)(F)F (configuration not stated)
The “Percent Effect” value of the first is lower: -5.362% for the first, 7.645% for the second.

Compared with CCC1(CNCc2ncc[nH]2)CCCC1, CN(CC(=O)NC1(C#N)CCCC1)C1CCCN(c2cccnn2)C1 (configuration not stated) is higher in “Percent Effect” value: -14.89% for the first, 1.351% for the second.

Going from CN(CC(=O)Nc1cccnc1)C1CCCN(c2cccnn2)C1 (configuration not stated) to Cc1nc(CN2CCCC(N(C)CC(=O)Nc3cccnc3)C2)no1 (configuration not stated), the “Percent Effect” value falls from 85.32% to 13.61%.

Going from CN(CC(=O)NC1CCOCC1)C1CCCN(c2cccnn2)C1 (configuration not stated) to Cc1nnc(NC(=O)CN(C)CC2CCCN2c2cccnn2)s1 (configuration not stated), the “Percent Effect” value falls from 137.1% to -3.874%.

Compared with Cc1csc(NC(=O)CN(C)CC2CCCN2c2cccnn2)n1 (configuration not stated), CN(C(=O)Cc1coc(-c2cccs2)n1)C1(C#N)CCC1 is lower in “Percent Effect” value: 8.253% for the first, 3.793% for the second.

Going from COC(=O)C1CCCCN1C(=O)c1ccc(N(C)C)cc1F (configuration not stated) to COc1ccc(OC)c(C2CCN(C(=O)C3CCS(=O)(=O)CC3)C2)c1 (configuration not stated), the “Percent Effect” value rises from -10.97% to -1.419%.

Compared with CN(C)CC(=O)N1CC[C@H]2OCC[C@@]2(COCC2CC2)C1, COc1ccc(OC2CCN(C(=O)C3CCCN(C)C3)CC2)cc1 (configuration not stated) is higher in “Percent Effect” value: -4.204% for the first, 0.8407% for the second.

First: O=c1oc(-c2ccc(F)cc2)nn1CC1CCOC1 (configuration not stated)
Second: O=c1oc(-c2ccc(F)cc2)nn1CC1CCCCO1 (configuration not stated)
The “Percent Effect” value of the first is higher: -10.24% for the first, -16.49% for the second.

Going from O=c1oc(-c2ccc(F)cc2)nn1CN1CCN(C2CCCC2)CC1 to O=c1oc(-c2ccc(F)cc2)nn1CN1CCCCC1, the “Percent Effect” value rises from -7.879% to 107.7%.

First: O=c1oc(-c2ccc(F)cc2)nn1CCc1ccncc1
Second: O=c1oc(-c2ccc(F)cc2)nn1CN1CCSCC1
The “Percent Effect” value of the first is lower: -21.89% for the first, 92.99% for the second.

Going from CC(=O)N1CCN(Cn2nc(-c3ccc(F)cc3)oc2=O)CC1 to COc1ccc(C2=CCN(C(=O)C3CC(=O)N(C4CC4)C3)CC2)cc1 (configuration not stated), the “Percent Effect” value falls from 6.471% to -2.251%.

First: CCc1nc(CN2CCCN(C(=O)C(C)COC)CC2)cs1 (configuration not stated)
Second: Cn1nnc2c1C(COCC1CC1)CN(C(=O)Cc1ccsc1)C2 (configuration not stated)
The “Percent Effect” value of the first is higher: 7.127% for the first, 2.514% for the second.

Compared with COc1ccc(C2=CCN(C(=O)C3CCS(=O)(=O)C3)CC2)cc1 (configuration not stated), COc1ccc(C2=CCN(C(=O)CN(C)CC(C)C#N)CC2)cc1 (configuration not stated) is lower in “Percent Effect” value: 136.7% for the first, -3.041% for the second.

Going from CCCC(C)(C)NC(=O)c1cnc(CC)s1 to CCOCC1CN(Cc2ccc(OC)cc2)Cc2nn(C)cc21.O=C(O)C(F)(F)F (configuration not stated), the “Percent Effect” value rises from -7.388% to 11.5%.

First: CN(C)C1CC2(CCN(C(=O)C3(C#N)CC3)CC2)c2ccccc21.O=C(O)C(F)(F)F (configuration not stated)
Second: CN(C)CC(=O)N1Cc2nnn(C)c2C(COCc2ccccn2)C1.O=C(O)C(F)(F)F.O=C(O)C(F)(F)F (configuration not stated)
The “Percent Effect” value of the first is lower: 5.959% for the first, 6.818% for the second.

First: O=C1CSCN1Cc1nc(-c2ccc(N3CCCCC3)cc2)no1
Second: COCC1CN(Cc2ccc(OC)cc2)Cc2nnn(CC3CC3)c21.O=C(O)C(F)(F)F (configuration not stated)
The “Percent Effect” value of the first is lower: -5.803% for the first, -5.304% for the second.

Compared with CN(C)CCOCC1CN(Cc2ccncc2)Cc2nnn(C)c21.O=C(O)C(F)(F)F.O=C(O)C(F)(F)F.O=C(O)C(F)(F)F (configuration not stated), CN(C)CCOCC1CN(Cc2ccccn2)Cc2nnn(C)c21.O=C(O)C(F)(F)F.O=C(O)C(F)(F)F.O=C(O)C(F)(F)F (configuration not stated) is higher in “Percent Effect” value: 96.02% for the first, 99.25% for the second.

First: COc1ccc(CN2Cc3nnn(C)c3C(COCCN(C)C)C2)cc1.O=C(O)C(F)(F)F.O=C(O)C(F)(F)F (configuration not stated)
Second: CN(C)CCOCC1CN(Cc2ccc(F)cc2)Cc2nnn(C)c21.O=C(O)C(F)(F)F.O=C(O)C(F)(F)F (configuration not stated)
The “Percent Effect” value of the first is higher: 106.7% for the first, 94.54% for the second.

Going from CN(C)CCOCC1CN(Cc2ccsc2)Cc2nnn(C)c21.O=C(O)C(F)(F)F.O=C(O)C(F)(F)F (configuration not stated) to CN(C)CCOCC1CN(CC2CCOCC2)Cc2nnn(C)c21.O=C(O)C(F)(F)F.O=C(O)C(F)(F)F (configuration not stated), the “Percent Effect” value falls from 121.1% to 0.5849%.

Going from CC(C)NC(=O)NC[C@H]1OC[C@@H](NCc2ccccc2F)[C@@H]1O to CC(C)Oc1cccc(CN(C)C(=O)Cc2ccon2)c1, the “Percent Effect” value rises from -8.31% to 7.051%.

CC(O)CN1CCC(CN(C)Cc2ccc(C#N)cc2)CC1 (configuration not stated) was tested, and the “Percent Effect” value was -6.641%.
